Laboratory results from the supplement of paper PMC8728848.
This excerpt belongs to a sample that is enriched for the strongest signals.

How the values were obtained:
Assay in all cases: glycan array binding signal (z-score within array); higher = stronger binding
Settings in all cases: glycan notation: IUPAC condensed, linker removed
[1] = target: Fuc(a1-2)Gal(b1-3)GalNAc(b1-3)Gal
Method in brief: (§1)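 Columns mapping to the same glycan were averaged after glycan names were converted to IUPAC-condensed notation. The data come from 3228 arrays in the Consortium for Functional Glycomics database, limited to those with an available protein sequence. Binding is reported as a within-array Z-score averaged across arrays of one protein sequence and across linkers.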

[2] = target: Fuc(a1-2)Gal(b1-3)[Fuc(a1-4)]GlcNAc(b1-3)[Fuc(a1-3)[Gal(b1-4)]GlcNAc(b1-6)]Gal(b1-4)Glc
Method in brief: as §1

[3] = target: Fuc(a1-2)[GalNAc(a1-3)]Gal(b1-3)GalNAc(b1-3)Gal(a1-4)Gal(b1-4)Glc
Method in brief: as §1

[4] = target: Fuc(a1-2)[GalNAc(a1-3)]Gal(b1-4)[Fuc(a1-3)]GlcNAc
Method in brief: as §1

[5] = target: Fuc(a1-3)[Gal(b1-4)]Glc6S
Method in brief: as §1

[6] = target: Fuc(a1-3)[Gal(b1-4)]GlcNAc(b1-6)GalNAc
Method in brief: as §1

[7] = target: Gal(a1-3)Gal(b1-3)GlcNAc(b1-6)GalNAc
Method in brief: as §1

Gal(a1-3)Gal(b1-4)GlcNAc = target: Gal(a1-3)Gal(b1-4)GlcNAc
Method in brief: as §1

[8] = target: Gal(a1-3)Gal(b1-4)[Fuc(a1-3)]GlcNAc
Method in brief: as §1

Gal(a1-3)GalNAc = target: Gal(a1-3)GalNAc
Method in brief: as §1

[9] = target: Gal(a1-3)[Gal(a1-4)]Gal(b1-4)GlcNAc
Method in brief: as §1

Gal(a1-4)Gal(b1-4)Glc = target: Gal(a1-4)Gal(b1-4)Glc
Method in brief: as §1

Gal(b1-3)Gal = target: Gal(b1-3)Gal
Method in brief: as §1

Gal(b1-3)GalNAc(b1-3)Gal = target: Gal(b1-3)GalNAc(b1-3)Gal
Method in brief: as §1

[10] = target: Gal(b1-3)GalNAc(b1-4)Gal(b1-4)Glc
Method in brief: as §1

[11] = target: Gal(b1-3)GlcNAc(b1-2)Man(a1-3)[Gal(b1-3)GlcNAc(b1-2)Man(a1-6)]Man(b1-4)GlcNAc(b1-4)[Fuc(a1-6)]GlcNAc
Method in brief: as §1

[12] = target: Gal(b1-3)[GlcNAc(b1-6)]GalNAc
Method in brief: as §1

Gal(b1-4)GlcNAc = target: Gal(b1-4)GlcNAc
Method in brief: as §1

[13] = target: Gal(b1-4)GlcNAc(b1-2)Man(a1-3)[Gal(b1-4)GlcNAc(b1-2)Man(a1-6)][Gal(b1-4)GlcNAc(b1-4)]Man(b1-4)GlcNAc(b1-4)[Fuc(a1-6)]GlcNAc
Method in brief: as §1

[14] = target: Gal(b1-4)GlcNAc(b1-2)Man(a1-6)Man(b1-4)GlcNAc(b1-4)GlcNAc
Method in brief: as §1

[15] = target: Gal(b1-4)GlcNAc(b1-2)[Gal(b1-4)GlcNAc(b1-6)]Man(a1-6)[GlcNAc(b1-4)][Gal(b1-4)GlcNAc(b1-2)Man(a1-3)]Man(b1-4)GlcNAc(b1-4)GlcNAc
Method in brief: as §1

[16] = target: Gal(b1-4)GlcNAc(b1-3)Gal(b1-4)GlcNAc(b1-3)Gal(b1-4)GlcNAc(b1-2)[Gal(b1-4)GlcNAc(b1-3)Gal(b1-4)GlcNAc(b1-3)Gal(b1-4)GlcNAc(b1-6)]Man(a1-6)[Gal(b1-4)GlcNAc(b1-3)Gal(b1-4)GlcNAc(b1-3)Gal(b1-4)GlcNAc(b1-2)Man(a1-3)]Man(b1-4)GlcNAc(b1-4)[Fuc(a1-6)]GlcNAc
Method in brief: as §1

[17] = target: Gal(b1-4)GlcNAc(b1-3)[GlcNAc(b1-6)]Gal(b1-4)GlcNAc
Method in brief: as §1

Gal3S(b1-3)GalNAc = target: Gal3S(b1-3)GalNAc
Method in brief: as §1

[18] = target: Gal3S(b1-4)[Fuc(a1-3)]Glc6S
Method in brief: as §1

Gal4S6S(b1-4)GlcNAc = target: Gal4S6S(b1-4)GlcNAc
Method in brief: as §1

GalNAc(b1-3)Gal = target: GalNAc(b1-3)Gal
Method in brief: as §1

GalNAc(b1-4)GlcNAc = target: GalNAc(b1-4)GlcNAc
Method in brief: as §1

[19] = target: GalNAc(b1-4)GlcNAc(b1-2)Man(a1-3)[GalNAc(b1-4)GlcNAc(b1-2)Man(a1-6)]Man(b1-4)GlcNAc(b1-4)GlcNAc
Method in brief: as §1

Glc(b1-6)Glc = target: Glc(b1-6)Glc
Method in brief: as §1

B1: HFR-3 (Triticum aestivum) (protein)
chain: MKGLLLCALALAFAAVTTHAQLQSCPTRCGKQADGMECPNNLCCSKDGYCGLGVDYCSAGAGCQSGACYDNKICGAQANGTLCRNNHCCSSGGRCGYGREYCSNGCQGGPCWADLKCGHLDNGKLCPNNLCCSQYGYCGLGPEFCGTGCQNGACSTDKPCGNKANGAPCTNNYCCSQYGSCGLGKDYCGTGCQNGACN
glycan array binding signal (z-score) [1]: -0.52 | glycan array binding signal (z-score) [2]: -0.893 | glycan array binding signal (z-score) [3]: -1.32 | glycan array binding signal (z-score) [4]: -0.585 | glycan array binding signal (z-score) [5]: -1.23 | glycan array binding signal (z-score) [6]: -1.31 | glycan array binding signal (z-score) [7]: -0.577 | glycan array binding signal (z-score) (Gal(a1-3)Gal(b1-4)GlcNAc): 0.079 | glycan array binding signal (z-score) [8]: -0.409 | glycan array binding signal (z-score) (Gal(a1-3)GalNAc): 2.1 | glycan array binding signal (z-score) [9]: 1.2 | glycan array binding signal (z-score) (Gal(a1-4)Gal(b1-4)Glc): 2.12 | glycan array binding signal (z-score) (Gal(b1-3)Gal): -0.289 | glycan array binding signal (z-score) (Gal(b1-3)GalNAc(b1-3)Gal): -0.312 | glycan array binding signal (z-score) [10]: 2.24 | glycan array binding signal (z-score) [11]: 0.089 | glycan array binding signal (z-score) [12]: -0.111 | glycan array binding signal (z-score) (Gal(b1-4)GlcNAc): -0.853 | glycan array binding signal (z-score) [13]: -0.212 | glycan array binding signal (z-score) [14]: -0.488 | glycan array binding signal (z-score) [15]: 1.51 | glycan array binding signal (z-score) [16]: 2.51 | glycan array binding signal (z-score) [17]: -0.381 | glycan array binding signal (z-score) (Gal3S(b1-3)GalNAc): 1.67 | glycan array binding signal (z-score) [18]: 6.1 | glycan array binding signal (z-score) (Gal4S6S(b1-4)GlcNAc): 0.828 | glycan array binding signal (z-score) (GalNAc(b1-3)Gal): 1.25 | glycan array binding signal (z-score) (GalNAc(b1-4)GlcNAc): 2.48 | glycan array binding signal (z-score) [19]: 0.738 | glycan array binding signal (z-score) (Glc(b1-6)Glc): -0.1
